This is part of a sample that, as a whole, favours compounds with a hit. Of some 83,000 tested, about 20% had one in any assay.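 48-hour exposure, single concentration, 96-well plates; percent growth endpoint where 0 means no net growth. Active: below 10.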 Unmarked numbers belong to inactive results. The source made the active and inactive calls.
Test system: U251 CNS
Experiment: NCI-60 one-dose screen, 48 h (100 = growth as untreated, 0 = no growth, -100 = all killed)
Details: 10 µM unless noted
Method: Growth inhibition of the U251 human tumor cell line is measured as a screen for anti-cancer activity. Cells are grown in 96 well plates and exposed to the test compound for 48 hours. Compounds are tested at a single concentration, which is 10^-5 M for most compounds. The reported endpoint is percent growth (GI% or GIPRCNT), where numbers from 0 - 100% represent growth inhibition, and numbers from -100% - 0 represent cell death. For example, a value of 40 represents 60% growth inhibition. A value of 0 means no net growth occurred over the course of the experiment. A value of -40 indicates 40% of cells at the beginning of the experiment died by the end of the experiment. A value of -100 means all cells are dead at the end of the experiment.
NCI-60 Human Tumor Cell Lines Screen was performed using the standard one-dose NCI protocol, which is described in more detail at https://dtp.cancer.gov/discovery_development/nci-60/default.htm.
Compounds with GIPRCNT values below 10 were considered active. Activity score was based on GIPRCNT using the following formula: […]
Score is 0 for GIPRCNT values of 100 or above, 50 for GIPRCNT values of 0, and 100 for GIPRCNT values of -100.

Row | Compound | growth
1 | COc1ccc(C2CC(c3ccc4ccccc4c3)=NN2/C=C2\SC(=S)N(NC(=O)Cc3ccccc3Nc3c(Cl)cccc3Cl)C2=O)cc1 (stereo not given) | 16.1%
2 | COC(=O)c1ccc(NC(=O)c2ccc(-c3cccc([N+](=O)[O-])c3)o2)cc1 | 100%
3 | CCOc1cc2ncc(C#N)c(Nc3ccc(F)c(Cl)c3)c2cc1NC(=O)CC1CCSS1 (stereo not given) | -58.9% (active)
4 | CC(C)C[C@@H](NC(=O)[C@@H](Cc1ccccc1)NC(=O)c1cnccn1)B1Oc2ccc(C[C@H](NC(=O)[C@H](Cc3ccc4c(c3)OB([C@@H](CC(C)C)NC(=O)[C@@H](Cc3ccccc3)NC(=O)c3cnccn3)O4)NC(=O)[C@@H](N)CC3CCC4OB([C@@H](CC(C)C)NC(=O)[C@@H](CC5CCCCC5)NC(=O)C5CNCCN5)OC4C3)C(=O)NCCCC[C@@H]3NC(=O)[C@@H](Cc4ccccc4)NC(=O)[C@H](CC(=O)O)NC(=O)CNC(=O)[C@H](CCCNC(=N)N)NC3=O)cc2O1 (stereo not given in full) | -58.4% (active)
5 | COc1cc2c(cc1-c1c(C)noc1C)ncc1nc(C3CCC(F)(F)CC3)n([C@H](C)COC(F)F)c12 | 46.8%
6 | Cc1nn(-c2cc(=O)[nH]c3ccccc23)c(N)c1C#N | 99%
7 | COc1cc(/C=C/C(=O)Nc2cccnc2Nc2ccc(F)cc2)cc(OC)c1OC | 70.8%
8 | CCCCn1c(-c2ccc(C(=O)O/N=C(\N)c3ccc4ccccc4c3)cc2)nc(-c2ccccc2)c1-c1ccccc1 | 73%
9 | CCC(=O)c1ccc(Cl)s1 | 94.6%
10 | O=[N+]([O-])c1cnc(N2CCN(CC3CC3)CC2)nc1N1CCN(CC2CC2)CC1 | 98.4%
11 | OC(COc1cccc2ccccc12)CN1CCN(c2ccccc2Cl)CC1 (stereo not given) | 97.8%
12 | N#Cc1cnn(-c2nc3c(Cl)cccc3s2)c1N | 88%
13 | O=C1/C(=C/c2ccc3c(c2)OCO3)SC(=S)N1CCc1ccc(O)cc1 | 102%
14 | CCCSc1ccc2nc(NC(=O)OC)[nH]c2c1 | 14.1%
15 | COc1ccc(-c2nnc(SCC(=O)c3ccc(Cl)cc3)o2)cc1 | 99.8%
16 | CC(=O)O[C@H]1[C@@H]2OC(=O)C(CSc3ccccc3)[C@@H]2C[C@H]2O[C@]2(C)CC/C=C(\C)CCC[C@@H]1C (stereo not given in full) | 51.6%
17 | COc1cccc2c1C(=O)c1c(O)c3c(c(O)c1C2=O)C[C@](O)(C(=O)CO)C[C@H]3O[C@@H]1C[C@@H](NC(=O)CCCN(C)C2(c3ccc(F)cc3)CC3CCC2C3)[C@H](O)[C@@H](C)O1 (stereo not given in full) | -98% (active)
18 | O=C1/C(=C/C(Cl)=C/c2ccccc2)SC(=S)N1CCc1ccc(O)cc1 | -58.3% (active)
19 | COc1ccc(/C=C2\Oc3cc(OCCCCN4CCCC4)ccc3C2=O)cc1 | 62.6%
20 | Cn1ccnc1C(=O)/C=C/c1ccc(CC(=O)Nc2ccccc2)cc1 | 7.03% (active)

Row | Compound | growth
21 | CCOC(=O)c1csc(NC(=O)COc2cccc(/C=C3\CSc4ccccc4C3=O)c2)n1 | -54.2% (active)
22 | Cn1cc(-c2nonc2-c2c[nH]c3ccc(F)cc23)c2cccnc21 | 84.4%
23 | COc1ccc(C(=O)c2sc3nc4c(c(-c5cccnc5)c3c2N)CCCC4)cc1OC | 70.2%
24 | CCc1nc(N)nc(N)c1C#CC(C)c1cc(-c2ccnc(C)c2)c2oc(C)nc2c1 (stereo not given) | 3.52% (active)
25 | O=C1c2cccc3cccc(c23)C(=O)N1CCCCCN1CCN(CCCCCOc2ccc(-c3nc4ccc(N5CCOCC5)cc4[nH]3)cc2)CC1 | 99.6%
26 | CCCOc1cc2ccccc2cc1C(=O)Nc1nc(NC)c2c(ccc3nccc32)[nH]1 | -85.5% (active)
27 | CCN(CC)CCCCNc1c2ccc(Cl)cc2nc2ccc(OC)cc12 | -9.07% (active)
28 | CC(C)(CCCN=C(N)Nc1ccc(Cl)cc1)c1ccc(F)cc1 | 65.5%
29 | Cn1c(=O)[nH]c(=O)c2nc(CCC(=O)NCCC(=O)O)c(=O)[nH]c21 | 98.2%
30 | O=c1ccccc(-c2ccc(Br)cc2)c1O | 9.54% (active)
31 | CCOC(=O)c1c(C(=O)OCC)c2cc(-c3ccn4c(C(=O)c5ccccc5)c(C(=O)OCC)c(C(=O)OCC)c4c3)ccn2c1C(=O)c1ccccc1 | 99.7%
32 | CCOc1nc(-c2ccccc2)cc2c(O)c(C(=O)N/N=C/c3ccc(O)cc3O)[nH]c(=O)c12 | 21.2%
33 | COc1nc2c(c(=O)n1C)CN(Cc1ccccc1)C=N2 | 115%
34 | O=C1NC(=O)C(c2ccc(Cl)cc2Cl)N1 (stereo not given) | 103%
35 | COc1cc(C)c(C2C(C#N)=C(N)Oc3n[nH]c(-c4cccs4)c32)cc1C(C)C (stereo not given) | 90.2%
36 | O=C1NC(=Nc2ccc(O)cc2)S/C1=C\c1cccc(Cl)c1 | 59.3%
37 | COc1cc(-c2nc3cc(Cl)c(Cl)cc3[nH]2)ccc1OCC(=O)N=Nc1c(O)[nH]c2ccccc12 | -92% (active)
38 | COc1cccc(/C=N/NC(=O)c2ccccc2Nc2ccnc(C(F)(F)F)c2)c1O | 17.1%
39 | CC[C@H]1OC(=O)[C@H](C)[C@@H](O[C@H]2C[C@@](C)(OC)[C@@H](O)[C@H](C)O2)[C@H](C)[C@@H](O[C@@H]2O[C@H](C)C[C@H](N(C)C)[C@H]2O)[C@](C)(O)C[C@H](C)CN(C)[C@H](C)[C@@H](O)[C@]1(C)O | 94.8%
40 | CCN(CC)c1ccc(-c2cc(-c3cc(OC)c(OC)c(OC)c3)nc(N3CCOCC3)c2C#N)cc1 | 36.7%
